Lamin A splicing = LMNA splicing modulation; HeLa LMNA splicing GFP/RFP minigene ratio, 48 h; AID 1487; 0.01% of 200,000 active; Potency, µM (top dose mostly 46.1 µM), actives largely listed as inhibitors; active = well fitted inhibition curve with a large enough effect in the signal ratio, with a control signal flat, not every such curve was filed as active; inconclusive = small, poorly fitted or top-dose-only effect, or effect the other way, or a change in a side signal; the % refers to the signal ratio
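S3 HeLa cells stably expressing lamin A-EGFP splicing minigene plus DsRed2, 600 cells/well, 48 h compound exposure at 37C. Laser-scanning cytometry; analysed as GFP (500-530 nm)/RFP (575-640 nm) total intensity ratio; 0.5% DMSO vehicle.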
Luc counter = Kinase-Glo luciferase inhibition (counter-screen). Potency, µM (top dose mostly 38.3 µM), actives largely listed as inhibitors. Kinase-Glo luciferase, ATP luminescence, 8 min. 0.28% of 200,000 active. AID 1379; active = well fitted inhibition curve with a large enough effect; inconclusive = small, poorly fitted or top-dose-only effect; also: nearly all actives have a fitted effect of over 60% in size
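Substrate mix (final 50 mM imidazole pH 7.2, 50 mM KCl, 7 mM MgCl2, 10 uM ATP, 0.01% Tween 20, 0.05% BSA) plus pin-tool compound, then Kinase-Glo detection mix; 8 min ambient, luminescence read.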
HPGD inh = HPGD (human) dehydrogenase inhibition. P15428. purified HPGD, NADH fluorescence kinetic, PGE2 substrate. Potency, µM, hits mostly inhibitors. 4.3% of 150,000 active. AID 894
Target sequence (P15428 whole entry, looked up): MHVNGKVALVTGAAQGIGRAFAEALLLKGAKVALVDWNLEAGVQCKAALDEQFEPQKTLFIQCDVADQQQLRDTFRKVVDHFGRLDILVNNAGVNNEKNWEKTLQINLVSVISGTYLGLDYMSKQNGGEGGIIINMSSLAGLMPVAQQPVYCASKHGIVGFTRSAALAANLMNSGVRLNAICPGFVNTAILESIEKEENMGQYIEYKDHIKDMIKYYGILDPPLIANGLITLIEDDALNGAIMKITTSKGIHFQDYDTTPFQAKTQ
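NADH formation kinetics: reaction with 30 uM PGE2 and 1 mM NAD+ (final), 20 nM enzyme, Tris-HCl pH 8 with Tween 20, after 15 min compound preincubation at room temperature. Fluorescence change, last versus first of five reads.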
PNC inhibitor = blocks assembly of the perinucleolar compartment; PC3M PTB-GFP, PNC prevalence imaging, 16 h; active compounds read low; activity change (PNC), negative = inhibition, % at 10 µM; 3.1% of 140,000 active; AID 2417;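 active = readout at or below -70, meaning at least 70% loss of cells showing the perinucleolar compartment, a nuclear body marking cancer cells; inconclusive = readout between -30 and a set limit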
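Read-out is percentage of cells bearing a perinucleolar compartment, from automated 20x imaging of fixed, Hoechst-stained PC3M PTB-GFP cells. Cells were seeded 4 h, then exposed 16 h to compound (23 nl of library stock) in duplicate plates.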
ALDH1A1 inh = blocks purified human ALDH1A1 activity | 7.3% of 220,000 active | P00352 | Purified ALDH1A1, NADH fluorescence, propionaldehyde substrate | Potency, µM (titrated, usually from 75.3 µM), most hits filed as inhibitors
IMPase cell inh = membrane-permeable compound that blocks inositol monophosphatase; P97697; CHO-M1 cells, IP1 accumulation, HTRF TR-FRET ratio; inhibition (IP1 accumulation), % at 46.1 µM; 120,000 tested, under 10 active; active = well fitted curve in the direction sought with a large enough effect in the signal ratio, not every such curve was filed as active; inconclusive = small, poorly fitted or top-dose-only effect, or a change in a side signal; inactive = no such curve, though single readings can be large or run the other way; the % refers to the signal ratio;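 also: cells stimulated with carbachol in lithium chloride buffer; higher means more IMPase inhibition seen as more IP1 and lower FRET ratio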
Target sequence (P97697 whole entry, looked up): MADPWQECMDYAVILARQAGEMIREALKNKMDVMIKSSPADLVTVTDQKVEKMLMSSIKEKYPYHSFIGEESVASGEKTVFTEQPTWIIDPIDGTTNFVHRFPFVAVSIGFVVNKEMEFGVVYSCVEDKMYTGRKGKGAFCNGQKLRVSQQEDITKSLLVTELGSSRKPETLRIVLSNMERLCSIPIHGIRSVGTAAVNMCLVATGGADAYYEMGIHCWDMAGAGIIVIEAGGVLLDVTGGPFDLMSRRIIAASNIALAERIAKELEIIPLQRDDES
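In this qHTS, compounds (final up to 46 uM) act on CHO-M1 cells that are then activated through the M1 receptor with carbachol, in pH 7.4 buffer containing 50 mM LiCl, for 30 min. IP1 accumulation is quantified by the IP-One immunoassay.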
Numbers stand for hits; i = inactive; ? = inconclusive; nt = not tested or not shown; [ ] = another dose, or the depositor's remark. Shown are actives, neighbours in structure and some others; about 10% of the full set was active somewhere. Unless noted, calls follow the shape of the dose curve; as a rule, active = well fitted inhibition curve with a large enough effect (not every such curve was filed as active); inconclusive = small, poorly fitted or top-dose-only effect, or another doubt; inactive = no such curve, though single readings can be large or run the other way.

SMILES	Lamin A splicing	Luc counter	HPGD inh	PNC inhibitor	ALDH1A1 inh	IMPase cell inh
COc1cc([C@@H](O)CO)ccc1OS(=O)(=O)O	nt	nt	nt	nt	nt	i
CCOc1ccccc1C(=O)Nc1cccc(-c2nc3ccccc3s2)c1	i	nt	nt	nt	nt	nt
COC(=O)c1ccccc1NC(=O)C1CCCN(S(=O)(=O)c2ccccc2)C1 (stereo not given)	i	i	i	?	i	i
Cc1nc2nc(SCC(=O)NCCc3ccc(Cl)cc3)nn2c(C)c1Cc1c(F)cccc1Cl	i	nt	nt	nt	nt	nt
N#C/C(=N\Nc1ccc(S(=O)(=O)N2CCc3ccccc32)cc1)C(N)=S	?	i	nt	nt	6.31µM	nt
CCOC(=O)C1CCCN(C2CC(=O)N(c3ccc(C(C)C)cc3)C2=O)C1 (stereo not given)	nt	i	nt	nt	10µM	nt
N#CCCn1c(=O)c(-c2cc(F)cc(F)c2)nc2cnc(OCc3ccccc3)nc21	nt	i	?	nt	?	nt
COc1ccccc1C(=O)Nc1ccc(N2CCCCC2)cc1	i	i	i	?	i	i
COc1ccc(C2C(C(=O)Nc3ccccc3)=C(C)Nc3nc(-c4ccccc4Cl)nn32)cc1OC (stereo not given)	nt	nt	nt	nt	nt	i
Cc1ccc(-c2n[nH]c(=S)c3ccccc23)cc1	i	i	nt	nt	0.35µM	nt
CC(C)[C@H](NC(=O)c1ccco1)C(=O)OCC(=O)N1CC(=O)Nc2ccccc21	i	i	nt	nt	14µM	nt
COC(=O)C1Cc2ccccc2CN1C(=O)CCl (stereo not given)	?	i	nt	nt	0.4µM	nt
Cc1cccc(NC(=O)C2CCN(c3nc4ccccc4[nH]3)CC2)c1C	i	nt	nt	nt	nt	nt
O=[N+]([O-])c1ccccc1S(=O)(=O)N1CCN(Cc2cc3c(cc2O)OCO3)CC1	i	i	nt	nt	1.9µM	nt
Cc1ccc(C(C(=O)NC2CCCCC2)N2CCCC2)cc1 (stereo not given)	i	i	i	-112	i	?
Cc1c(C(=O)N(C)C)sc2c1c(=O)n(-c1ccc(Cl)c(Cl)c1)c(=O)n2CC(=O)N1CCCCC1C (stereo not given)	i	nt	nt	nt	nt	nt
CCOc1ccccc1C(C(=O)NC1CCCC1)N(Cc1ccco1)C(=O)CNC(=O)c1ccco1 (stereo not given)	i	i	i	i	1.8µM	i
O=C(/C=C/c1ccccc1)NC(NC(=S)Nc1cc(Cl)ccc1Cl)C(Cl)(Cl)Cl (stereo not given)	i[0.0737 µM]	i	i	i	22µM	i
Cc1ccc2[nH]c(=O)c(CN(CCc3ccccc3)Cc3nnnn3CC3CCCO3)cc2c1 (stereo not given)	i	i	i	i	22µM	i
CN1CCc2c(cc(O)c(O)c2Cl)[C@H](c2cccc(Cl)c2)C1	nt	nt	nt	nt	nt	i
CCNc1ncc2nc(C)c(=O)n(C3CC3)c2n1	i	nt	nt	nt	?	nt
Nc1nnc(CSCc2ccccc2)s1	i	i	i	i	i	i
O=C(COc1ccc(OCc2ccccc2)cc1)NN=C1CCCC1	nt	i	nt	nt	8.91µM	nt
COc1ccc(NC(C)=O)cc1C#N	i	i	nt	nt	3.2µM	nt
CN=CC1=C(O)CC(C)(C)CC1=O	i	i	i	i	i	i
SMILES	Lamin A splicing	Luc counter	HPGD inh	PNC inhibitor	ALDH1A1 inh	IMPase cell inh
CCOc1ccc(C(=O)NC(=S)Nc2ccccc2N2CCOCC2)cc1Br	?	i	i	i	4µM	nt
COc1ccc(C(=O)Oc2ccc(C(C)=O)cc2)c(OC)c1	i	i	i	-83	i	i
COc1ccc(/C=C2\CCC/C(=C\C=N\N(C)C)C2=O)cc1	nt	i	nt	nt	4µM	nt
Cc1ccc(CN2CCCn3nc(C(=O)NCCc4ccccc4Cl)cc3C2=O)cc1	i	nt	nt	nt	nt	nt
CCCS(=O)(=O)N1CCC(C(=O)NC2CCCCC2C)CC1 (stereo not given)	i	nt	nt	i	10µM	i
Cc1cc(N2CCC(C)CC2)n2nc(C)c(-c3ccccc3)c2n1	?	i	?	i	i	i
CC(=O)Nc1ccc(S(=O)(=O)NCCc2cn3ccsc3n2)cc1	i	nt	nt	nt	nt	nt
O=C1/C(=C/c2ccco2)Cc2ccccc21	i	i	?	i	?	nt
Cc1ccc(S(=O)(=O)c2cnc(-c3ccccc3)nc2N2CCCCC2)cc1	nt	i	nt	nt	12.6µM	nt
NC(=O)c1ccc(NC(=O)c2cnc3ccccc3n2)cc1	i	nt	nt	nt	i	nt
COCC(=O)N1CCC2(CC1)CCN(c1ncccn1)CC2	nt	i	i	nt	i	nt
C=CCN=c1scc(C)n1/N=C/c1ccc(O)c(O)c1	i	i	nt	nt	22µM	nt
COC(=O)C1=C(C(=O)OC)[C@@H]2N(Cc3ccccc3)c3ccccc3[C@@]23C[C@@H](C(=O)OC)N(S(=O)(=O)c2ccc([N+](=O)[O-])cc2)C3=N1	i[9.22 µM]	i[7.66 µM]	i	nt	i[13.5 µM]	nt
Cc1ccc(C)c(N2CCN(c3ncnc4c3cnn4-c3ccccc3)CC2)c1	i	i	?	i	?	i
O=C(C(=O)N1CCOCC1)c1c[nH]c2ccccc12	?	i	nt	nt	i	nt
Cc1noc(C)c1C(=O)N1CCC2(CC1)CN(c1cccc(-c3ccccc3)c1)C2	nt	i	?	nt	?	nt
CN1CCN(C(=S)c2cn(Cc3ccccc3F)c3ccccc23)CC1	i	i	nt	nt	i	nt
O=C(/C=C/NCC(=O)c1ccccc1)c1ccc(Br)cc1	i	i	i	-97.1	7.94µM	i
COC(=O)C1CSc2[nH]c(=O)sc2C1c1ccccc1 (stereo not given)	i	i	i	i	32µM	i
